The target of assay [1] is Nuclear receptor subfamily 1 group I member 2 (Rattus norvegicus) (UniProt Q9R1A7). Kind of assay: Rat pregnane X receptor (rPXR) activation by small molecules, qHTS assay (AID 1346983). Also: % is scaled to controls: 0 for no effect and ±100 for the full control effect; nearly all actives have a fitted effect of over 20% in size. Conditions: rPXR luciferase reporter cells, One-Glo luminescence, 24 h; max activation: active compounds read high. The procedure, abridged: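 Luminescent readout (One-Glo luciferase, 30 min room temperature) followed 24 hr compound treatment at 37 C of rPXR cells plated 2,000 per well and preincubated 5hr; qHTS format with compounds delivered in DMSO.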
Sequence of Nuclear receptor subfamily 1 group I member 2 (Rattus norvegicus) (Q9R1A7 whole entry, looked up): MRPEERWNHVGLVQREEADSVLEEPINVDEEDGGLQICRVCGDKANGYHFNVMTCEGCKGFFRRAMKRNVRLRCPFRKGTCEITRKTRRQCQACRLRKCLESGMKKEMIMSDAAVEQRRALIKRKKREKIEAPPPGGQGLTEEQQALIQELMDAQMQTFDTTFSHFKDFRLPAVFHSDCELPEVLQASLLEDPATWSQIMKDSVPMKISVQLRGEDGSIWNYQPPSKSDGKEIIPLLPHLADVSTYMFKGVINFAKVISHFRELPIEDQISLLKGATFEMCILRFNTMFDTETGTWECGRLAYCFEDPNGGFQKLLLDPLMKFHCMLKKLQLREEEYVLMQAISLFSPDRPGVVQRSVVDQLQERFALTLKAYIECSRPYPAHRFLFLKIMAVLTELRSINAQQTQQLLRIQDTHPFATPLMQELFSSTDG
(Quantitative high-throughput screening tests each substance at several concentrations.)

Assay [2] addresses Nuclear receptor subfamily 1 group I member 2 (Homo sapiens) (UniProt O75469). Kind of assay: CYP3A4 induction through human pregnane X receptor (PXR) by small molecules, qHTS assay (AID 1346984). Also: % is scaled to controls: 0 for no effect and ±100 for the full control effect; nearly all actives have a fitted effect of over 40% in size. The procedure, abridged:
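qHTS, concentration-response format: HepG2 DPX-2 line, PXR/CYP3A4-luc. Exposure 24 h, 37C. Substrate Luciferin-IPA 3uM final, 3 h. Detection One-Glo, 30 min RT.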

Assay [3] shares this target. As to the kind of experiment: Human pregnane X receptor (PXR) activation by small molecules, qHTS assay (AID 1346985). Also: % is scaled to controls: 0 for no effect and ±100 for the full control effect; nearly all actives have a fitted effect of over 40% in size. The procedure, abridged:
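DPX-2 cells (HepG2 co-transfected with a PXR response element and a CYP3A4-promoter luciferase construct) were seeded at 2,000 per well, rested 5 hr at 37C, then exposed to DMSO-dissolved compounds for 24 hr. Activation was read as luciferase luminescence.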

Assay [4] addresses Cytochrome P450 2D6 (Homo sapiens) (UniProt P10635). Kind of assay: Cytochrome P450 Family 2 Subfamily D Member 6 (CYP2D6) small molecule antagonists: luciferase reporter qHTS assay (AID 1671196). Also: potency is read from the fitted curve at half-maximal effect; nearly all actives have a fitted effect of over 50% in size. In a few lines:
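Luminescence (RLU), read 20 min after detection reagent, indicated CYP2D6 conversion of proluciferin to luciferin during a 1 h NADPH-dependent reaction at room temperature.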
(In general: A reporter such as luciferase makes a cellular process visible.)

The target of assay [5] is Cytochrome P450 2C9 (Homo sapiens) (UniProt P11712). Kind of assay: Cytochrome P450 Family 2 Subfamily C Member 9 (CYP2C9) small molecule antagonists: luciferase reporter qHTS assay (AID 1671198). Also: series mostly up to about 120 µM; % is scaled to controls: 0 for no effect and ±100 for the full control effect; nearly all actives have a fitted effect of over 50% in size. In a few lines:
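Enzyme-substrate mix preincubated with compound 10 min at room temperature; reaction started with NADPH regeneration solution, 1 h 37C. Luminescent luciferin product read after 20 min detection reagent.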

Assay [6] deals with Cytochrome P450 1A2 (Homo sapiens) (UniProt P05177). Kind of assay: Cytochrome P450 Family 1 Subfamily A Member 2 (CYP1A2) small molecule antagonists: luciferase reporter qHTS assay (AID 1671199). Also: series mostly up to about 120 µM; % is scaled to controls: 0 for no effect and ±100 for the full control effect; nearly all actives have a fitted effect of over 50% in size. The procedure, abridged:
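CYP1A2 turnover of a luminogenic substrate was quantified after 1 h with NADPH regeneration at room temperature. Furafylline served as positive control.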

Assay [7] addresses Voltage-gated inwardly rectifying potassium channel KCNH2 (Homo sapiens) (UniProt Q12809). Kind of assay: Human Ether-a-go-go-Related Gene (hERG) channel small molecule antagonists: fluorescence cell-based qHTS assay (AID 1671200).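 Also: hERG-expressing U2OS cells given a thallium stimulus after FluxOR II dye loading; series mostly up to about 77 µM; % is scaled to controls: 0 for no effect and ±100 for the full control effect; nearly all actives have a fitted effect of over 50% in size.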 In a few lines:
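Fluorescence at 540 nm emission (480 nm excitation) was recorded kinetically for 2 min at 1-second intervals once the thallium-containing stimulus reached cells previously loaded with FluxOR II dye.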
On the technique in general: The hERG channel carries a current that helps repolarise heart muscle cells.

The target of assay [8] is Cytochrome P450 3A4 (Homo sapiens) (UniProt P08684). Kind of assay: Cytochrome P450 Family 3 Subfamily A Member 4 (CYP3A4) small molecule antagonists: luciferase reporter qHTS assay (AID 1671201). In a few lines: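 qHTS, 1536-well. CYP3A4 + proluciferin substrate, cpd 10 min RT → NADPH regen 1 h RT → detection reagent 20 min → luminescence (RLU). Ketoconazole positive control.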
Sequence of Cytochrome P450 3A4 (Homo sapiens) (P08684 whole entry, looked up): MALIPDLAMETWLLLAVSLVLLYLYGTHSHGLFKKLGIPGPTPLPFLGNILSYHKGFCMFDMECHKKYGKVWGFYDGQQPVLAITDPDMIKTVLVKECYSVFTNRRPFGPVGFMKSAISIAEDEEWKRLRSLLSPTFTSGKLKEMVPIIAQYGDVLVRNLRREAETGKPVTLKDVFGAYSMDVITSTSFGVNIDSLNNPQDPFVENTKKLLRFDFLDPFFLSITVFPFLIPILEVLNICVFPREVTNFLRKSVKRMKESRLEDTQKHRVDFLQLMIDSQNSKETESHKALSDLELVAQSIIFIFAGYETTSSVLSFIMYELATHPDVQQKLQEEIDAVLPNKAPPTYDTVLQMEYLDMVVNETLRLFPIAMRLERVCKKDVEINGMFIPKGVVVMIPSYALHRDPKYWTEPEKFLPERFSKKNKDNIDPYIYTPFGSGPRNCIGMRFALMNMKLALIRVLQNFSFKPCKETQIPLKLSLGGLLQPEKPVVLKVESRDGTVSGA

“And” between values parts separate entries of the source, which are not always exact repeats. Identical values can stand only once. Records with an inconclusive call do not appear. A number with no mark means an inactive call. The source made the active and inactive calls. Calls follow the shape of the dose curve; as a rule, active = well fitted curve in the direction sought with a large enough effect in the repeat runs; inconclusive = weak or mixed curves; inactive = no such curve, though single readings can be large; an effect the other way counts as inactive or inconclusive.

Sequence of Cytochrome P450 2D6 (Homo sapiens) (P10635 whole entry, looked up): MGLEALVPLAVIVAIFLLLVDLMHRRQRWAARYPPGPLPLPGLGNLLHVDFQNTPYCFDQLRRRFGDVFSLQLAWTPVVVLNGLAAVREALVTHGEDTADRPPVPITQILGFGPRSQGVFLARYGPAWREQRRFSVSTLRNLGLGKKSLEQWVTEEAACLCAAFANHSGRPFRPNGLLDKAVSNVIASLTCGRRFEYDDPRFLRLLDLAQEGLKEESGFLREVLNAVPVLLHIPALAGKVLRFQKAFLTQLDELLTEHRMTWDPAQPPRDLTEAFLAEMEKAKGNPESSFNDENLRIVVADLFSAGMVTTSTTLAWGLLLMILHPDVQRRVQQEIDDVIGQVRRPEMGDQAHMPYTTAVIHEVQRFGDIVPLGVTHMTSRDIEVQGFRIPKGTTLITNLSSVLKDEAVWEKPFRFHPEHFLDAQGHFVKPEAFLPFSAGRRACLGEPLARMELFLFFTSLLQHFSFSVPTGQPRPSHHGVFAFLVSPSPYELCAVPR
Sequence of Voltage-gated inwardly rectifying potassium channel KCNH2 (Homo sapiens) (Q12809 whole entry, looked up): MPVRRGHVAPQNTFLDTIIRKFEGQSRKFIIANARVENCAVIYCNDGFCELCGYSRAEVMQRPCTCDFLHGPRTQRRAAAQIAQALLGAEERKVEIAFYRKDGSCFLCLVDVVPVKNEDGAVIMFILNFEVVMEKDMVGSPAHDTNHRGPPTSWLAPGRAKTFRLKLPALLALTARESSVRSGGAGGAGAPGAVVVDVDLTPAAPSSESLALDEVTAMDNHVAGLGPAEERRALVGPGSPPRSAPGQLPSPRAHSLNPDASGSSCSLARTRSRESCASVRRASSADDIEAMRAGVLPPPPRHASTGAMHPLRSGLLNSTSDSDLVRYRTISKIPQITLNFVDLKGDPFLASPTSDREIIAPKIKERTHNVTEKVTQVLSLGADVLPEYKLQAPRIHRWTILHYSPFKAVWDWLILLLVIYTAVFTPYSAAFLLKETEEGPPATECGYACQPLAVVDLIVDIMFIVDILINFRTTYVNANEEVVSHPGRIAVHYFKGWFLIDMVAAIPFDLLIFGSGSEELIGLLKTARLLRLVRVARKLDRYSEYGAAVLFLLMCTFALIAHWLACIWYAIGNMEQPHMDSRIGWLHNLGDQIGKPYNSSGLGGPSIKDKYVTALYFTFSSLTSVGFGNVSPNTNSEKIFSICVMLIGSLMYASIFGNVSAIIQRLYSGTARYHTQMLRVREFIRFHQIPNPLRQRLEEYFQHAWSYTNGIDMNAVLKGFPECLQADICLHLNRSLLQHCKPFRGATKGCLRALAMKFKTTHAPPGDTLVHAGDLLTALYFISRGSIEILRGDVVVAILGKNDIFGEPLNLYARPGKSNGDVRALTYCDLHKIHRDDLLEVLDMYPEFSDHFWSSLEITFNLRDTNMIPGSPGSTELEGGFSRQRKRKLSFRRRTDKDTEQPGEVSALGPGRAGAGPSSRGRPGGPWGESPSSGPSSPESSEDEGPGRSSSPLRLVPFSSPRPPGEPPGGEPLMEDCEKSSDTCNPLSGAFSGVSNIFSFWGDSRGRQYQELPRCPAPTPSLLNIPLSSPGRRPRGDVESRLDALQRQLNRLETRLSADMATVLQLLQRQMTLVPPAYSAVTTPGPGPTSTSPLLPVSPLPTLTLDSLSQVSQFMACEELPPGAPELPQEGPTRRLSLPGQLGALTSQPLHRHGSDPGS
Sequence of Cytochrome P450 2C9 (Homo sapiens) (P11712 whole entry, looked up): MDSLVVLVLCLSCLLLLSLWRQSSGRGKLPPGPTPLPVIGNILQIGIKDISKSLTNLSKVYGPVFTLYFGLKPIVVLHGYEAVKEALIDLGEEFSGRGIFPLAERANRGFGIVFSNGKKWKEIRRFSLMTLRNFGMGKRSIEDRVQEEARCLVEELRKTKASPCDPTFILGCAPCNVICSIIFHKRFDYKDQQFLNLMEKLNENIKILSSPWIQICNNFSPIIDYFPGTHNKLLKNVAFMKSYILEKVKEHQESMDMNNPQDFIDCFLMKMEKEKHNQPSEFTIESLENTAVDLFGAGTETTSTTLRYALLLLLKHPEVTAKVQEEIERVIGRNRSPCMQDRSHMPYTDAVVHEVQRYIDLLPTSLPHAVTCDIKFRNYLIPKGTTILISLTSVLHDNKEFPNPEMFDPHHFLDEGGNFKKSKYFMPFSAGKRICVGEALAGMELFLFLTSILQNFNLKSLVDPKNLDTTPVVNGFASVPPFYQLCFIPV
Sequence of Cytochrome P450 1A2 (Homo sapiens) (P05177 whole entry, looked up): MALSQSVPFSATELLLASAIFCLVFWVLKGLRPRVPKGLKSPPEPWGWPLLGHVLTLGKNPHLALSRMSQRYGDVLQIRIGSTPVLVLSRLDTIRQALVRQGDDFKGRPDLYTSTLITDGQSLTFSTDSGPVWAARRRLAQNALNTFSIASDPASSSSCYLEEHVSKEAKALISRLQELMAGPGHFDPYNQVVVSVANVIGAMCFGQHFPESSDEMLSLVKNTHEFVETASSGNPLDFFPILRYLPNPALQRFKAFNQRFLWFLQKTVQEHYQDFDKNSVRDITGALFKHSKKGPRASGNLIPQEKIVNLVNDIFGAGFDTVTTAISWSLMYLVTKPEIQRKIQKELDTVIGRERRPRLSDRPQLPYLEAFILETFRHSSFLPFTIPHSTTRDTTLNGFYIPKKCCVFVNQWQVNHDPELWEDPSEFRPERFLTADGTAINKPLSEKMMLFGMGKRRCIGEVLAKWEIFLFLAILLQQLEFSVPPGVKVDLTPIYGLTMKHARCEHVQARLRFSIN

As to `CCC(NC(C)C)C(O)c1ccc(O)c(O)c1` (stereo unspecified), the max activation in assay [1] was -0.219%. Also, the Potency entry in assay [2] and in assay [3] was “inactive” throughout.
For the compound `CN(Cc1ccccc1)Cc1ccccc1`, the max activation in assay [1] is -2.9%. The Potency result in assay [2] and in assay [3] was “inactive” in each case.
As to `CO[C@H]1C[C@@H]2CC[C@@H](C)[C@@](O)(O2)C(=O)C(=O)N2CCCC[C@H]2C(=O)O[C@H]([C@H](C)C[C@@H]2CC[C@@H](O)[C@H](OC)C2)CC(=O)[C@H](C)C=C(C)[C@@H](O)[C@@H](OC)C(=O)[C@H](C)C[C@H](C)/C=C/C=CC=C1C`, the max activation in assay [1] was -10.6% and -9.93%. In addition, the Potency entry in assay [2] and in assay [3] was “inactive” each time.
`CCCCCCCCCCCCCCCCC(C(=O)O)C(O)(CC(=O)O)C(=O)O` (stereo unspecified): the max activation in assay [1] was -2.33%. In addition, the Potency result in assay [2], in assay [3], in assay [5], in assay [6], in assay [7] and in assay [8] was “inactive” throughout. Further, in assay [4], the Potency was 34.7 µM (active).
Consider `CSCCC(N)C(=O)O` (stereo unspecified), for which the Potency result in assay [2] and in assay [3] was “inactive” throughout.
Regarding `C=CC1=C(C(=O)O)N2C(=O)[C@@H](NC(=O)/C(=N\O)c3csc(N)n3)[C@H]2SC1` (stereo in doubt), the Potency result in assay [2] and in assay [3] was “inactive” in each case.

The values above are taken from PubChem BioAssay (Tox21).
